In PubChem BioAssay (NCATS) one finds Potency, activity change, negative = inhibition and outcome data, which are given here for 44 compounds.

Experiment [1] in a line: Confirmatory screen GU Rhodamine qHTS for Zika virus inhibitors qHTS (AID 1347157). Note: potency is the fitted concentration of half-maximal effect; nearly all actives have a fitted effect of over 70% in size. The conditions noted are these: purified enzyme assay, Rhodamine110 substrate fluorescence, 15 min. From the text: Avindra Nath, Ph.D., National Institute of Neurological Disorders and Stroke (NINDS), Bethesda, MD
Radhakrishnan Padmanabhan, Ph.D., Georgetown University (GU), Washington D.C.
Zika Virus causes congenital defects, including microcephaly and is associated with Guillain-Barre syndrome, eningoencephalitis and myelitis in infected adult. […] Using a target-based approach, we hope to establish a screening paradigm to uncover novel, cell-active NS2B-NS3 protease (Zika Virus) specific inhibitors from NCATS' collection of small molecules using qHTS.
Four assay panel was created to identify potential Zika Virus inhibitors. […]
Briefly, 3 microL of enzyme (25 nM final concentration), in assay buffer (10 mM Tris-HCl pH 8.0 with 0.01% Tween 20) were dispensed into a 1,536-well solid-bottom black plate (Greiner Bio One, Monroe, NC). […] Plates were then immediately read on a ViewLux High-throughput CCD imager (PerkinElmer, Waltham, MA) equipped with FITC fluorescence optics (480(20) nm excitation, 540(25) nm emission), then incubated (room temperature, protected from light) for 15 minutes (~15% conversion). The change in fluorescence intensity over the 15-minute reaction period was normalized against no-inhibitor and no-enzyme controls and the resulting percent inhibition data were fitted to a 4-parameter Hill equation. […]

Experiment [2] can be described thus: ZIKV-mCherry secondary qHTS for Zika virus inhibitors (AID 1347158). Note: potency is the fitted concentration of half-maximal effect. To be noted: Vero cells, ZIKV-mCherry infection imaging, 48-72 h; series mostly up to 32.6 µM. The procedure, abridged:
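Percent infection is the share of Hoechst-identified Vero nuclei with mCherry signal above 450 RFU (3 SD over negative controls). Cells were infected with recombinant ZIKV-mCherry at MOI 1 after compound addition and imaged 48–72 h later.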
In general terms: In qHTS, concentration-response curves come from the screen itself.

In experiment [3] the test system is Zika virus NS2B-NS3 protease (linked construct). As to the kind of experiment: 384 well plate NINDS Rhodamine confirmatory qHTS for Zika virus inhibitors (AID 1347164). Note: potency is the fitted concentration of half-maximal effect; nearly all actives have a fitted effect of over 65% in size. The conditions noted are these: rhodamine-110 peptide substrate fluorescence; series mostly up to 1 mM. The method in brief: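 Linked protease at a final 5 nM, 30 nM or 60 nM was preincubated ~15 min with compounds, then given 10 microM Ac-LKRR-Rhodamine 110. Fluorescence (ex 485/em 538 nm) after 25 min in the dark at room temperature.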

In experiment [4] the test system is Zika virus NS2B-NS3 protease. The experiment can be described thus: Primary screen GU AMC qHTS for Zika virus inhibitors (AID 1347154). Note: nearly all actives have a fitted effect of over 70% in size. Note: potency is the fitted concentration of half-maximal effect. To be noted: Zika NS2B-NS3 unlinked protease, AMC fluorogenic substrate; series mostly up to 54.1 µM. The method in brief: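 Fluorogenic AMC-substrate cleavage by noncovalent NS2B-NS3 protease complex (25 nM, pH 8.0 Tris buffer with Tween 20) followed for 15 minutes at room temperature (~20% conversion). Percent inhibition from ex340/em450 signal change, fitted by 4-parameter Hill equation.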

In experiment [5] the target is Lysine-specific demethylase 5B (Homo sapiens) (UniProt Q9UGL1). The experiment can be described thus: Optimization screen for KDM5B Histone Demethylases FDH coupled qHTS against the LOPAC library (AID 1347166). The conditions noted are these: KDM5B demethylation, FDH-coupled NADH fluorescence (FDH is formaldehyde dehydrogenase); series mostly up to 57.5 µM. The procedure, abridged: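 KDM5BDeltaAP (200nM final) in 50mM HEPES pH 7.5, 0.01% Tween-20 was preincubated with compound for 10 min at room temperature. A substrate mix of 12.5uM H3K4Me3, 25uM a-ketoglutarate, ascorbate, Fe2+, NAD+ and formaldehyde dehydrogenase was then added. NADH fluorescence (340/450 nm) was read initially and after 30 min.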

Experiment [6] relates to Zika virus NS2B-NS3 protease (unlinked complex). As to the kind of experiment: Primary screen GU Rhodamine qHTS for Zika virus inhibitors: Unlinked NS2B-NS3 protease assay (AID 1347159). Note: nearly all actives have a fitted effect of over 60% in size. To be noted: Recombinant ZIKV NS2B-NS3 protease, Rhodamine110 substrate fluorescence; series mostly up to 107 µM. The procedure, abridged:
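Buffer 10 mM Tris-HCl pH 8.0, 0.01% Tween 20. Unlinked protease 25 nM; compound preincubation 15 min, RT, protected from light. Substrate Rhod110, 1.5 microM; ~15% conversion in 15 min.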

Experiment [7] concerns Zika virus NS2B-NS3 protease (linked construct). As to the kind of experiment: Primary screen NINDS Rhodamine qHTS for Zika virus inhibitors (AID 1347160). Note: nearly all actives have a fitted effect of over 55% in size. The conditions noted are these: purified NS2B-NS3 protease, Rhodamine110 substrate fluorescence; series mostly up to 57.1 µM. The method in brief: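 Aprotinin served as in-plate control. Conditions: 25 nM linked NS2B-NS3, pH 8.0 Tris buffer, titrated compounds, 15 min preincubation and 15 min reaction with 1.5 microM Rhod110 substrate at room temperature.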

A short description of experiment [8]: Vero cells viability qHTS for Zika virus inhibitors (AID 1347167). To be noted: cytotoxicity counter-screen (Zika); series mostly up to 45.9 µM. The method in brief: (§1)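 Luminescent ATP readout (CellTiter Glo) after 30 min at 37 degrees C gives viability; cells in DMEM + 4% FBS were treated 24 to 48 hours with compound, following overnight attachment.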
Experiment [9] can be described thus: HepG2 cells viability qHTS for Zika virus inhibitors (AID 1347168). To be noted: Zika counter-screen; series mostly up to 45.9 µM. The method in brief:
as §1

Experiment [10] can be described thus: Tertiary RLuc qRT-PCR qHTS assay for Zika virus inhibitors (AID 1347169). Note: potency is the fitted concentration of half-maximal effect; nearly all actives have a fitted effect of over 55% in size. The conditions noted are these: infected Vero cells, reporter luminescence, 48-72 h; series mostly up to 5.25 µM. The method in brief:
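Vero cells (1,000 per well) plated overnight at 37 degrees C, treated with compound in DMSO, then infected with recombinant ZIKV-RLuc (Cambodian) at MOI 1-2 for 48-72 hrs. Live-cell Renilla luciferase substrate added; luminescence read after 1-1.5 hrs.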
For orientation: Real-time PCR tracks product formation cycle by cycle.

“And” between values parts separate entries of the source, which are not always exact repeats. Identical values can stand only once. Results filed as inconclusive are left out. Entries that show only a call come without a potency. The source made the active and inactive calls. Calls come from the whole dose curve; as a rule, active = well fitted curve in the direction sought with a large enough effect; inconclusive = small, poorly fitted or top-dose-only effect, or another doubt; inactive = no such curve, though single readings can be large; an effect the other way counts as inactive or inconclusive.

Chain of Lysine-specific demethylase 5B (Homo sapiens) (Q9UGL1 whole entry, looked up): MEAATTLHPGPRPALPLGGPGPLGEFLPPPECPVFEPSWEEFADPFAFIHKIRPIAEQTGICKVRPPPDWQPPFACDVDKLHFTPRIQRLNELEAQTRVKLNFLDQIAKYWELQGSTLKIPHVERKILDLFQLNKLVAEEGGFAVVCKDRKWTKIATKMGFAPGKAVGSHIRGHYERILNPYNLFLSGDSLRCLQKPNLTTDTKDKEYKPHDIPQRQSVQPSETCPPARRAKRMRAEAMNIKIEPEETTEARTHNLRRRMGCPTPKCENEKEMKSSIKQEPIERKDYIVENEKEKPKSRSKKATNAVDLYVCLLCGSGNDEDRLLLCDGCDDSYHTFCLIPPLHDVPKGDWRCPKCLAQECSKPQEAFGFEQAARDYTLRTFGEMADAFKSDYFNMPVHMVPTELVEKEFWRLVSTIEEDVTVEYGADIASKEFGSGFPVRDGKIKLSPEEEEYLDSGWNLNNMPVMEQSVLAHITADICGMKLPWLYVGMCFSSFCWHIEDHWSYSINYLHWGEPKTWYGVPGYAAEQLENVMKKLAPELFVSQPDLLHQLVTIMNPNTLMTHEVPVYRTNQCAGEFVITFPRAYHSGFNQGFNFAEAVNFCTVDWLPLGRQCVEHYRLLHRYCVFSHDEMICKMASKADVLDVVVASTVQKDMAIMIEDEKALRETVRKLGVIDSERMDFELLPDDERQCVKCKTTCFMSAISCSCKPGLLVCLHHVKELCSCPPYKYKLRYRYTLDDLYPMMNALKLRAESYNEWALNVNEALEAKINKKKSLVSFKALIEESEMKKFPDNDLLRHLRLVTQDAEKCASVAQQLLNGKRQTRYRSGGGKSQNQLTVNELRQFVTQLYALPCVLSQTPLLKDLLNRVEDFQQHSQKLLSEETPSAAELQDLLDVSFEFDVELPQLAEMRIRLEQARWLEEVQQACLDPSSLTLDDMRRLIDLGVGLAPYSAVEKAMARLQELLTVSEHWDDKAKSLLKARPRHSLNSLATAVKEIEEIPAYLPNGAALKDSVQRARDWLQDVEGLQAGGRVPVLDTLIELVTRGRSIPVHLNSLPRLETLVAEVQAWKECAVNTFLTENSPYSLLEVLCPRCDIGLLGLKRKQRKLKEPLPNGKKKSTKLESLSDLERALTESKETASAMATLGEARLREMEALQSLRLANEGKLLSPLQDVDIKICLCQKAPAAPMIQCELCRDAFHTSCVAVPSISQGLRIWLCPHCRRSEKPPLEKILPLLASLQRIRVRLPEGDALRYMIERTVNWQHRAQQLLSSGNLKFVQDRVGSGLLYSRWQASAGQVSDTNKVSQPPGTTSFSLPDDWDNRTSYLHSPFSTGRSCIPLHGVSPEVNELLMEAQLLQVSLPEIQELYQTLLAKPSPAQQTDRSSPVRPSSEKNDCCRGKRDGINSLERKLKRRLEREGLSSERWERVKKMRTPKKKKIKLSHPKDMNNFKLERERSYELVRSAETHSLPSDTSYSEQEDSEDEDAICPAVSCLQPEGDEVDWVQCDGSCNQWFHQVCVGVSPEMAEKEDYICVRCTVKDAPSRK

With `O=C(Nc1ccc(Oc2ccc(Cl)cc2)c(Cl)c1)c1cc(I)cc(I)c1O`, the Potency in experiment [1] is 6.31 µM (active); in experiment [2], 11.2 µM (active); in experiment [3], 20 µM (active). For the compound `O=c1c(-c2ccccc2)c1-c1ccccc1`, the Potency entry in [4] is “inactive”. Still for that read-out and setting: under `Cc1cc(O)c(C(C)C)cc1Cl` stands “inactive”; under `O=c1[nH]c(=O)n([C@H]2C[C@H](O)[C@@H](CO)O2)cc1C(F)(F)F`, “inactive”.

For the compound `CCN(CC)CCOC(=O)C(c1ccccc1)C1CCCCC1` (configuration not stated), in [4], the Potency result is “inactive”. For `CCCCN1CCCC1C(=O)Nc1c(C)cc(C)cc1C` (configuration not stated), in experiment [4], the Potency result is “inactive”.

As for `CCCCOc1cc(C(=O)NCCN(CC)CC)c2ccccc2n1`, the Potency result in experiment [4] was “inactive”.

As to `Cc1cc2c(cc1CC(=O)c1sccc1S(=O)(=O)Nc1onc(C)c1Cl)OCO2`, the Potency entry in experiment [4] is “inactive”.

For `CCOC(=O)[C@H](CCc1ccccc1)N[C@@H](C)C(=O)N1Cc2ccccc2C[C@H]1C(=O)O`, the Potency result in [4] is “inactive”. On to `CCOc1ccc2nc3cc(N)ccc3c(N)c2c1`, for which the Potency in [4] was 31.6 µM (active).

As to `CC(C)N=C(N)/N=C(\N)Nc1ccc(Cl)cc1`, the Potency result in experiment [4] was “inactive”. On the same count and under the same terms, the entry for `CCCCC(=O)O[C@]1(C(=O)CO)CC[C@H]2[C@@H]3CCC4=CC(=O)CC[C@]4(C)[C@H]3[C@@H](O)C[C@@]21C` is “inactive”. Turning to `COc1cc2c(cc1OC)[C@@H]1CC(=O)[C@@H](CC(C)C)CN1CC2`, the Potency result in experiment [4] was “inactive”. Same read-out and setting: the entry for `CN(C(=O)CN(CCO)CC(=O)N(C)C(C)(C)Cc1ccccc1)C(C)(C)Cc1ccccc1` is “inactive”; for `Cc1cc(N)c2cc(NC(=O)Nc3ccc4nc(C)cc(N)c4c3)ccc2n1` it is 14.1 µM (active).

Take `CCC(C(=O)OCCN(CC)CC)c1ccccc1` (configuration not stated): the Potency entry in [4] is “inactive”. On the same count and under the same terms, the entry for `CC(=O)c1ccc2c(c1)N(CCCN1CCC(CCO)CC1)c1ccccc1S2` is “inactive”. As to `CCN(CCCCOC(=O)c1ccc(OC)c(OC)c1)C(C)Cc1ccc(OC)cc1` (configuration not stated), the Potency result in [4] is “inactive”.

`Cc1ccnc(NS(=O)(=O)c2ccc(N)cc2)n1`: the Potency result in [4] was “inactive”. On the same count and under the same terms, the entry for `CNCC[C@@H](Oc1ccccc1C)c1ccccc1` is “inactive”; for `CC(=O)OCC(=O)[C@@]12N=C(C)O[C@@H]1C[C@H]1[C@@H]3CCC4=CC(=O)C=C[C@]4(C)[C@H]3[C@@H](O)C[C@@]12C` it is “inactive”. Same read-out and setting: under `Cc1c(C)n(Cc2ccccc2)c2ccc(C(=O)OCCN(C)C)cc12` stands “inactive”; under `CCCSS/C(CCO)=C(\C)N(C=O)Cc1cnc(C)nc1N`, “inactive”; under `COc1cc(/C=C/C(=O)O[C@H]2CC[C@]34C[C@]35CC[C@]3(C)[C@@H]([C@H](C)CCC=C(C)C)CC[C@@]3(C)[C@@H]5CC[C@H]4C2(C)C)ccc1O`, “inactive”. The same measure, in the same setting: under `CCCCCCCCCCCCCCNCCO` stands “inactive”; under `COc1cc(-c2ccc(=O)[nH]n2)ccc1OC(F)F`, “inactive”.

For `CCn1cc(C(=O)O)c(=O)c2cnc(N3CCCC3)nc21`, in [4], the activity change, negative = inhibition was 1.94% [at 6.83 µM] (inactive). Turning to `CC1(C)O[C@@H]2[C@@H](CO[C@@]3(COS(N)(=O)=O)OC(C)(C)O[C@@H]23)O1`, in [4], the Potency entry was “inactive”. Still for that read-out and setting: the entry for `CC(=O)N/N=C/c1ccc([N+](=O)[O-])o1` is “inactive”; for `CC(=O)CC(c1ccc([N+](=O)[O-])cc1)c1c(O)c2ccccc2oc1=O` (configuration not stated) it is “inactive”.

For `NCCCC[C@H](N[C@@H](CCc1ccccc1)C(=O)O)C(=O)N1CCC[C@H]1C(=O)O`, the Potency result in experiment [4] is “inactive”.

As to `COc1ccc(C2C(=O)c3ccccc3C2=O)cc1`, the Potency entry in [4] is “inactive”.

On to `C[C@H]1C[C@H]2[C@@H]3CCC4=CC(=O)C=C[C@]4(C)[C@@]3(Cl)[C@@H](O)C[C@]2(C)[C@@]1(O)C(=O)CO`, for which the Potency result in experiment [4] was “inactive”. The same measure, in the same setting: under `CCOC(=O)/C=C(C)/C=C/C=C(C)/C=C/c1c(C)cc(OC)c(C)c1C` stands “inactive”; under `CC(=O)N(O)CCCCCNC(=O)CCC(=O)N(O)CCCCCNC(=O)CCC(=O)N(O)CCCCCN`, “inactive”; under `COCc1c(C(C)C)nc(C(C)C)c(/C=C/[C@@H](O)C[C@@H](O)CC(=O)O)c1-c1ccc(F)cc1`, “inactive”.

Consider `CCCCCCCCCCCCCCCCOP(=O)([O-])OCC[N+](C)(C)C`, for which, in experiment [4], the Potency entry is “inactive”. Take `c1ccc(CNCCNCc2ccccc2)cc1`: the Potency entry in [4] was “inactive”.

As to `O=C(CCN1CCC(c2ccccc2)C1)c1ccc2c(c1)OCCO2` (configuration not stated), the Potency result in [4] is “inactive”. The same measure, in the same setting: under `CC(C)COC(=O)c1ccc(N)cc1` stands “inactive”. As to `N[C@@H](Cc1cnc[nH]1)C(=O)O`, the outcome in experiment [5] was inactive. For the compound `CC(C)(C)CC(C)(C)c1ccc(OCCOCC[N+](C)(C)Cc2ccccc2)cc1`, the Potency result in experiment [4], in [8] and in [9] was “inactive” throughout. The outcome in [6] and in experiment [7] was inactive. Further, the Potency in experiment [10] was 33 µM (active) and 13.1 µM (active) and 10.4 µM (active).

For the compound `C1CCc2nnnn2CC1`, in [4], the Potency entry was “inactive”. Moreover, the call in experiment [5] was inactive. On to `C[N+]1(CCCCC[N+]2(C)CCCC2)CCCC1`, for which, in experiment [5], the outcome was inactive.
